Experimental data published in PubChem BioAssay (Tox21).
“And” between values parts separate entries of the source, which are not always exact repeats. Equal entries are not always repeated. Results filed as inconclusive are left out. Where a call stands in place of a potency, no number is given. Some structures have more than one record in an assay (separate samples or runs), and their calls can disagree. The source made the active and inactive calls. Unless noted, calls follow the shape of the dose curve; as a rule, active = well fitted curve in the direction sought with a large enough effect in the repeat runs; inconclusive = weak or mixed curves; inactive = no such curve, though single readings can be large; an effect the other way counts as inactive or inconclusive.

Experiments:
[1] = qHTS assay to identify small molecule agonists of the vitamin D receptor (VDR) signaling pathway - cell viability counter screen (AID 743224); also: nearly all actives have a fitted effect of over 50% in size; also: potency is read from the fitted curve at half-maximal effect
Outline: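 Plated VDR-bla cells (4 h, 37C) received compound, incubated 16 h, then LiveBLAzer substrate 2 h RT; CellTiter-Glo added afterwards, luminescence read at 30 min.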

[2] = qHTS assay to identify small molecule antagonists of the vitamin D receptor (VDR) signaling pathway - cell viability counter screen (AID 743225); also: nearly all actives have a fitted effect of over 50% in size; also: potency is read from the fitted curve at half-maximal effect
Outline: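 Cytotoxicity counter screen read by CellTiter-Glo luminescence (30 min, room temperature) in the same wells as the VDR-bla antagonist readout. HEK 293T VDR-UAS-bla cells had 16 h at 37C with compound and 3 nM (final) 1-alpha,25-dihydroxyvitamin D3, then 2 h with FRET substrate.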

[3] = qHTS assay to identify small molecule agonists of the NFkB signaling pathway - cell viability counter screen (AID 1159515; calls by dose curve; also: nearly all actives have a fitted effect of over 55% in size)
Outline: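 Using the same wells as the NFkB reporter read, ME-180 NFkB-bla cells given compounds for 5 hr were assessed for viability via CellTiter-Glo, with luminescence taken after a 30 min room-temperature incubation.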

[4] = qHTS assay to identify small molecule agonists of the endoplasmic reticulum stress response signaling pathway (AID 1159516; active = well fitted activation curve with a large enough effect in the signal ratio in the repeat runs, not every such curve was filed as active; the % refers to the signal ratio)
Outline: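 An ESRE-bla HeLa cell assay: compounds were pin-transferred from DMSO onto overnight-plated cells and left 5 hr at 37 C. Substrate was then loaded for 2 hr at room temperature before reading fluorescence at 460 nm and 530 nm.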

[5] = qHTS assay to identify small molecule agonists of the endoplasmic reticulum stress response signaling pathway - cell viability counter screen (AID 1159517; calls by dose curve;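 also: HeLa cells carrying an ER stress response element beta-lactamase reporter; nearly all actives have a fitted effect of over 50% in size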)
Outline: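 Luminescence readout: CellTiter-Glo, 30 min RT, same wells as the ESRE-bla reporter read. HeLa ESRE-bla, 1,500 cells/well, o/n 37 C; cpd 5 hr 37 C/5% CO2.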

[6] = qHTS assay to identify small molecule antagonists of the retinoid-related orphan receptor gamma (ROR-gamma) signaling pathway - cell viability counter screen (AID 1159520); also: nearly all actives have a fitted effect of over 50% in size; also: potency is read from the fitted curve at half-maximal effect
Outline: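 Tet-on ROR gamma CHO cells (1,000/well) were plated 4 hr, given compounds in DMSO for 2 hr at 37 C, then induced with 1 uM final doxycycline for 16 hr. Viability was read as ATP by CellTiter-Glo luminescence after 30 min.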

[7] = biological target: Nuclear receptor ROR-gamma (Homo sapiens) (UniProt P51449); assay: qHTS assay to identify small molecule antagonists of the retinoid-related orphan receptor gamma (ROR-gamma) signaling pathway (AID 1159521; also: nearly all actives have a fitted effect of over 50% in size; also: potency is read from the fitted curve at half-maximal effect)
Outline: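 Antagonist read-out: drop in luminescence (ONE-Glo) from an RORE-LUC reporter in CHO cells with doxycycline-inducible ROR-gamma; 2 hr compound pretreatment, 1 uM doxycycline, 16 hr incubation at 37 C.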

[8] = qHTS assay to identify small molecule agonists of the AP-1 signaling pathway - cell viability counter screen (AID 1159525; calls by dose curve; also: nearly all actives have a fitted effect of over 55% in size)
Outline: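 ME-180 AP-1-bla, 2500 cells/well, Opti-MEM + 0.5% dialyzed FBS; overnight 37 °C; cpd 15-pt titration, 5 h 37 °C; CellTiter-Glo 30 min RT; luminescence read; normalised to TOAB and DMSO controls.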

[9] = qHTS assay to identify small molecule agonists of the AP-1 signaling pathway (AID 1159526; calls by dose curve; also: potency is read from the fitted curve at half-maximal effect)
[10] = biological target: Retinoic acid receptor RXR-alpha (Homo sapiens) (UniProt P19793); assay: qHTS assay to identify small molecule agonists of the RXR signaling pathway (AID 1159527; calls by dose curve; also: nearly all actives have a fitted effect of over 35% in size)
Outline: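 Agonist-mode beta-lactamase reporter assay: HEK 293T RXR-alpha-UAS-bla cells treated 16 hr at 37 C with compounds, 9-cis retinoic acid as positive control. LiveBLAzer FRET substrate, 405 nm excitation, 460/530 nm emission.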

[11] = qHTS assay to identify small molecule agonists of the RXR signaling pathway - cell viability counter screen (AID 1159529); also: nearly all actives have a fitted effect of over 50% in size
Outline: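 CellTiter-Glo luminescence gave viability in the wells also read for beta-lactamase. Cells (RXR-alpha-UAS-bla HEK 293T, 2% charcoal-stripped FBS medium) had 5 hr plating, then 16 hr compound exposure at 37 C; tetraoctyl ammonium bromide served as positive control.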

[12] = qHTS assay to identify small molecule antagonists of the retinoid acid receptor (RAR) signaling pathway - cell viability counter screen (AID 1159551); also: nearly all actives have a fitted effect of over 35% in size; also: potency is read from the fitted curve at half-maximal effect
Outline: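 Retinol-stimulated (1 uM final) C3RL4 cells, compound 6 h, 37 C; readout CellTiter-Glo luminescence (ATP) after 30 min RT incubation.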

[13] = qHTS assay to identify small molecule antagonists of the retinoic acid receptor (RAR) signaling pathway (AID 1159552; also: nearly all actives have a fitted effect of over 50% in size; also: potency is read from the fitted curve at half-maximal effect)
Outline: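 Luminescent RARE reporter read-out in C3RL4 cells: 6 hr co-treatment at 37 C of test compounds with retinol at 1 uM final. Cells plated overnight beforehand; luciferase reagent incubated 30 min at room temperature before reading.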

[14] = qHTS assay to identify small molecule agonists of the retinoic acid receptor (RAR) signaling pathway (AID 1159553); settings: C3RL4 RARE luciferase reporter, agonist, 6 h; activation: at 73.3 µM (top of the series) unless noted
Outline: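 Reporter readout comes from luciferase under RARE control in C3RL4 cells; compound exposure lasts 6 hr at 37 C in 5% CO2, and luminescence is recorded following a 30 min room-temperature incubation with reagent.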

[15] = qHTS assay to identify small molecule antagonists of the estrogen related receptor (ERR) signaling pathway - cell viability counter screen (AID 1224818);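 also: viability measured after 17.5 h of compound exposure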
Outline: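 After a 6 h pre-incubation, ERR cells were dosed by pin tool with compounds, positive/negative controls or DMSO alone. Following 17.5 h at 37 C and 30 min with CellTiter-Fluor, fluorescence was recorded.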

[16] = qHTS assay to identify small molecule antagonists of the estrogen related receptor (ERR) signaling pathway (AID 1224819)
Outline: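 Luminescence readout (One-Glo, 30 min, RT) of ERR cell line after 18 h compound exposure at 37 C; cells seeded 2,000/well, pre-incubated 6 h, compounds pinned from DMSO stocks.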

[17] = qHTS assay to identify small molecule agonists of the estrogen related receptor (ERR) signaling pathway (AID 1224820)
Outline: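 ERR reporter cells (NTP line) plated 2,000/well, incubated 6 h at 37 C/5% CO2, then pinned with compounds in DMSO and held 18 h at 37 C. One-Glo added; luminescence read after 30 min at room temperature.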

[18] = tested on: estrogen-related receptor alpha (ERRalpha) with PGC-1alpha coactivator, human; assay: qHTS assay to identify small molecule antagonists of the estrogen related receptor signaling pathway with the pleiotropic PPARgamma coactivator (PGC) (AID 1224821; calls by dose curve)
Outline: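 Cells engineered for PGC/ERR signalling (line from NTP) were plated 6 h at 37 C/5% CO2, then exposed to DMSO-dissolved compound for 18 h at 37 C. Luciferase activity was read by One-Glo luminescence after 30 min at room temperature.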

[19] = qHTS assay to identify small molecule antagonists of the estrogen related receptor signaling pathway with the pleiotropic PPARgamma coactivator (PGC) cell viability counter screen (AID 1224822;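 also: viability read after 17.5 h compound exposure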)
Outline: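 PGC/ERR cells were plated at 2,000 per well and allowed 6 h to settle before compound addition. Following 17.5 h at 37 C, CellTiter-Fluor reagent was added and fluorescence was read 30 min later.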

[20] = qHTS assay to identify small molecule agonists of the estrogen related receptor signaling pathway with the pleiotropic PPARgamma coactivator (PGC) (AID 1224823)
Outline: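 PGC/ERR reporter cells were seeded, rested 6 h at 37 C/5% CO2, then exposed to compounds in DMSO by pin transfer for 18 h at 37 C. Luciferase activity was read as luminescence after One-Glo reagent and 30 min at room temperature.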

Retinoic acid receptor RXR-alpha (Homo sapiens), sequence (P19793 whole entry, looked up): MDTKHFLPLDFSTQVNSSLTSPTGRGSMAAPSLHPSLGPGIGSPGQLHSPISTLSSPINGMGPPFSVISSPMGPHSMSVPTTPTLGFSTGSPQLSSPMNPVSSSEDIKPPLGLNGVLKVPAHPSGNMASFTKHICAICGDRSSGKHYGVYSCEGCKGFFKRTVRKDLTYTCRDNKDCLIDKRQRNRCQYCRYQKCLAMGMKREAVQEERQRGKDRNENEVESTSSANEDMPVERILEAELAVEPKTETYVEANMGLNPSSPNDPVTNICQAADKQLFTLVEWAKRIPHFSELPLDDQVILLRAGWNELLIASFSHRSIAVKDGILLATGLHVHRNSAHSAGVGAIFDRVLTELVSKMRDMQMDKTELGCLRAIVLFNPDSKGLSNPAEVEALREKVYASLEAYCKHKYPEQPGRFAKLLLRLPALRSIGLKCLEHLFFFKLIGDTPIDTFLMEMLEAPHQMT

Row | Compound | Potency [1] | Potency [2] | Potency [3] | Potency [4] | Potency [5] | Potency [6] | Potency [7] | Potency [8] | Potency [9] | Potency [10] | Potency [11] | Potency [12] | Potency [13] | Potency [14] | outcome [15] | outcome [16] | outcome [17] | outcome [18] | outcome [19] | outcome [20]
1 | O=C1OC2(c3ccccc31)c1cc(I)c(O)c(I)c1Oc1c2cc(I)c(O)c1I | inactive and 26.5 µM (active) | inactive | inactive | inactive | inactive | inactive | 48.7 µM (active) and inactive | inactive | inactive and 29.8 µM (active) | inactive | inactive | 27.4 µM (active) | 34.8 µM (active) and inactive | inactive | – | – | – | – | – | –
2 | NCCOCCO | inactive | inactive | inactive | inactive | inactive | inactive | inactive | inactive | inactive | inactive | inactive | inactive | – | – | – | – | – | – | – | –
3 | C=CC(=O)OCCCC | inactive | inactive | inactive | inactive | inactive | inactive | inactive | inactive | inactive | inactive | – | inactive | inactive | – | – | – | – | – | – | –
4 | C[C@]12C=CC(=O)C=C1CC[C@H]1[C@@H]3C[C@@H](O)[C@](O)(C(=O)CO)[C@@]3(C)C[C@H](O)[C@@]12F | inactive | inactive | inactive | inactive | inactive | inactive | inactive | inactive | inactive | inactive | – | inactive | – | – | inactive | inactive | inactive | inactive | inactive | inactive
5 | CC(C)=CCO | inactive | inactive | inactive | inactive | inactive | inactive | inactive | inactive | inactive | inactive | inactive | inactive | – | – | – | – | – | – | – | –
6 | CC1=CC(C)(C)Nc2ccccc21 | inactive | inactive | inactive | inactive | inactive | inactive | inactive | inactive | inactive | inactive | inactive | inactive | inactive | inactive | – | – | – | – | – | –
7 | O=C(O)COCCN1CCN(C(c2ccccc2)c2ccc(Cl)cc2)CC1 (stereo unspecified) | inactive | inactive | inactive | inactive | inactive | inactive | inactive | inactive | inactive | inactive | inactive | inactive | – | – | inactive | – | – | – | inactive | –
8 | Cc1cccc(Nc2ccccc2C(=O)O)c1C | inactive | inactive | inactive | inactive | inactive | inactive | inactive | inactive | inactive | inactive | inactive | inactive | inactive | inactive | – | – | – | – | – | –
9 | C=CN1CCCC1=O | inactive | inactive | inactive | inactive | inactive | inactive | inactive | inactive | inactive | inactive | inactive | inactive | – | – | – | – | – | – | – | –
10 | O=Cc1ccccc1C=O | inactive | 21.9 µM (active) and inactive | inactive | inactive | inactive | 7.7 µM (active) and inactive | 17.2 µM (active) and inactive | inactive | inactive | inactive | inactive | inactive | 30.6 µM (active) and inactive | – | – | – | – | – | – | –
11 | CC1(C)OC(=O)NC1=O | inactive | inactive | inactive | inactive | inactive | inactive | inactive | inactive | inactive | inactive | inactive | inactive | – | – | – | – | – | – | – | –
12 | Nc1cc(Cl)c(N)c(Cl)c1 | inactive | inactive | inactive | inactive | inactive | inactive | inactive | inactive | inactive | inactive | inactive | inactive | inactive | inactive | – | – | – | – | – | –
13 | CC(=O)Nc1ccc2c(c1)Cc1cc(NC(C)=O)ccc1-2 | inactive | inactive | inactive | inactive | inactive | inactive | inactive | inactive | inactive | inactive | – | inactive | inactive | – | – | – | – | – | – | –
14 | C=C1C[C@H]2[C@@H]3C=C(C)C4=CC(=O)CC[C@]4(C)[C@H]3CC[C@]2(C)[C@@]1(OC(C)=O)C(C)=O | inactive | inactive | inactive | inactive | inactive | inactive | inactive | inactive | inactive | inactive | inactive | inactive | inactive | – | – | – | – | – | – | –
15 | O=C(O)c1ccc(O)cc1 | inactive | inactive | inactive | inactive | inactive | inactive | inactive | inactive | inactive | inactive | inactive | inactive | inactive | inactive | – | – | – | – | – | –
16 | CNC[C@H](O)c1ccc(O)c(O)c1 | inactive | inactive | inactive | inactive | inactive | inactive | inactive | inactive | inactive | inactive | – | inactive | – | – | inactive | inactive | inactive | inactive | inactive | inactive
17 | Nc1cc([N+](=O)[O-])ccc1C(=O)O | inactive | inactive | inactive | inactive | inactive | inactive | inactive | inactive | inactive | inactive | – | inactive | inactive | inactive | – | – | – | – | – | –
18 | O=C(O)c1cc(=O)[nH]c(=O)[nH]1 | inactive | inactive | inactive | inactive | inactive | inactive | inactive | inactive | inactive | inactive | – | inactive | inactive | – | – | – | – | – | – | –
